The source made the active and inactive calls.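 Rule for the calls, unless noted: active = inhibition of the reporter signal at or above 50%; inactive = inhibition below 50%.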
Key:
[1] = inhibitors of TNFa-induced NFkB p65 translocation, primary screen, imaging, HUVEC, MLSMR starter and 10KST1 sets (AID 438;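 active = inhibition above 20% together with a positive visual image hit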;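 note: compound added about 3h40 before a 20 min TNFalpha stimulation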;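 for inhibition: signal is the nuclear over cytoplasmic p65 intensity ratio per well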); conditions: HUVEC TNFa-induced p65 nuclear translocation; cell count: measured here: nuclei count (cytotoxicity indicator), at 2.08 µM; inhibition: at 2 µM, stronger effect = higher value, 0% TNFa-plus-vehicle, 100% no-TNFa wells
[2] = reduction of polyQ htt aggregates in cells – imaging, exon1htt(103Q)mCFP cells, high-content imaging, primary screen (AID 483;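 active = visual image review flags a hit and inhibition of aggregation exceeds 20%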;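 note: compound exposure lasted 3 days before fixation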;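 for nuclei count: percent of the per-plate median nuclei count of sample wells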); conditions: exon1htt(103Q)mCFP cell line, aggregate imaging, at 2 µM; inhibition of aggregation: stronger effect = higher value; nuclei count: measured here: cell count, toxicity
[3] = endothelial E-selectin expression blockers – imaging, HUVEC, immunofluorescence, MLSMR starter and 10KST1 sets, primary screen (AID 487;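 active = visually confirmed hit in the image check and inhibition above 20%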;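 for inhibition: signal is fraction of cell area covered by stained E-selectin grains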;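 for nuclei count: 100% = median nuclei count of all wells on the same plate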); conditions: HUVEC TNFalpha-induced E-selectin immunofluorescence imaging, at 2 µM; inhibition: stronger effect = higher value; nuclei count: measured here: cell number, toxicity
[4] = target: Voltage-gated potassium channel subunit beta-2 (Rattus norvegicus) (UniProt P62483); assay: inhibitors of rat Kvbeta2 reductase activity – biochemical, NADPH fluorescence, primary screen (AID 622;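 active = fluorescence slope higher than the sample average by over 3 SD, cut at about -0.22 in these data, passing the limit was not always enough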;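 note: slope of raw intensity against log time taken from 70 to 1610 s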); conditions: recombinant KvBeta, 4-cyanobenzaldehyde reduction, at 10 µM, stronger effect = higher value
Chain of Voltage-gated potassium channel subunit beta-2 (Rattus norvegicus) (P62483 whole entry, looked up): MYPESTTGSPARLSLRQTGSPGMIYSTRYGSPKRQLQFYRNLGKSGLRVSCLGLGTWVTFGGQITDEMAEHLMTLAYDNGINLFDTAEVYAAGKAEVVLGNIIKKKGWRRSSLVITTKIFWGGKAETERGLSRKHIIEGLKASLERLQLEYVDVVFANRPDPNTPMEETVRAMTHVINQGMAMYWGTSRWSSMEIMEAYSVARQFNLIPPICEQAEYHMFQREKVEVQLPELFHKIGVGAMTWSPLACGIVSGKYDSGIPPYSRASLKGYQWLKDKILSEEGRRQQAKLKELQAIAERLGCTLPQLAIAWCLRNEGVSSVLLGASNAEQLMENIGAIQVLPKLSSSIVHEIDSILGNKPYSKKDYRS

[5] = target: Voltage-gated potassium channel subunit beta-2 (Rattus norvegicus) (UniProt P62483); assay: enhancers of rat Kvbeta2 NADPH turnover – biochemical, NADPH fluorescence, primary screen (AID 623;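 active = NADPH fluorescence slope more negative than the mean of all samples by about 3 SD, 99.7% confidence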;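 note: fluorescence intensity change per second fitted from 20 to 320 s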); conditions: Recombinant KvBeta, NADPH fluorescence decrease slope, 10 min; at 10 µM; stronger effect = lower value
[6] = target: Alpha-2C adrenergic receptor (Homo sapiens) (UniProt P18825); assay: compounds altering alpha2C-coupled GIRK flux – cell-based, HEK293 alpha2C/GIRK1/2, thallium flux, primary screen (AID 624;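 active = fluorescence slope after compound addition differing from the mean of all screened samples at 99.7% confidence, in either direction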;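 note: slope of fluorescence ratio to pre-addition baseline per second over 15 to 24 s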); conditions: thallium flux BTC fluorescence, at 10 µM, actives lie on both sides
Chain of Alpha-2C adrenergic receptor (Homo sapiens) (P18825 whole entry, looked up): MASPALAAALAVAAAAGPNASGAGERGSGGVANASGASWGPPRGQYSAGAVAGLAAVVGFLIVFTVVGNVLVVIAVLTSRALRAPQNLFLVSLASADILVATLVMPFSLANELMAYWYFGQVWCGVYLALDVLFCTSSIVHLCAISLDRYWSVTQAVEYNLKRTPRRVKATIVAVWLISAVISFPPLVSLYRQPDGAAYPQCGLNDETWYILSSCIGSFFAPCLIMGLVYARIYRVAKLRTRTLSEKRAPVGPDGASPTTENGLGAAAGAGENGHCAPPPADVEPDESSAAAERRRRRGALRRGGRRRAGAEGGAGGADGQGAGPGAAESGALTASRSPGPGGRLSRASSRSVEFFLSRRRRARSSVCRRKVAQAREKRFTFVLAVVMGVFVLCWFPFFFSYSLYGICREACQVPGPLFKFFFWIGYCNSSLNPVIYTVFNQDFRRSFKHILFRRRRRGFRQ

[7] = blockers of RIG-like receptor reporter activation – cell-based, Sendai virus stimulus, luciferase, 10K MLSCN set, TLR/RLR signaling modifier project, primary screen (AID 602276;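 active = inhibition at or above 50% at 10 µM; inactive = inhibition below 50%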;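 note: firefly luciferase from ISG56 promoter only with Renilla not read in this screen; 0% = Sendai virus plus DMSO and 100% = medium plus DMSO without virus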); conditions: HEK293 RL24 IRF3 luciferase reporter, at 10 µM, stronger effect = higher value
[8] = TLR3 IRF3 reporter activation blockers – cell-based, poly I:C stimulus, luciferase, 10K MLSCN set, primary screen (AID 602277); conditions: HEK293-TLR3 RL24 IRF3 luciferase reporter, at 10 µM, stronger effect = higher value

Structure (SMILES)	cell count [1]	inhibition [1]	inhibition of aggregation [2]	nuclei count [2]	inhibition [3]	nuclei count [3]	fluorescence slope [4]	NADPH fluorescence slope [5]	slope [6]	inhibition [7]	inhibition [8]
Cc1cc(NC(=O)c2ccc3c(c2)C(=O)N(Cc2cccnc2)C3=O)no1	770	-6.4% (inactive)	1.8% (inactive)	107%	-127% (inactive)	128%	-0.615 (inactive)	1.2e-05 (inactive)	0.00422 (inactive)	-5.06% (inactive)	-11.7% (inactive)
CCN1CCN(c2ncc(C(=O)N3CCN(c4ccccc4OC)CC3)c3ccccc23)CC1	315	-2.5% (inactive)	0.9% (inactive)	97.8%	13.2% (inactive)	96.4%	-0.466 (inactive)	-4.4e-05 (inactive)	0.00623 (inactive)	0.246% (inactive)	31.7% (inactive)
COCCNC(=O)C(c1ccc(C)o1)N(Cc1ccc(F)cc1)C(=O)Cn1nnc2ccccc21 (stereo not drawn)	591	-8.1% (inactive)	-12.2% (inactive)	121%	12.3% (inactive)	108%	-0.381 (inactive)	-7.3e-05 (inactive)	0.00726 (inactive)	9.7% (inactive)	24.6% (inactive)
Cc1cccc(N2CCN(C(=O)Cn3nc(Cc4ccncc4)c4ccccc4c3=O)CC2)c1C	895	-5.5% (inactive)	14.3% (inactive)	103%	-72% (inactive)	118%	-0.563 (inactive)	-4.2e-05 (inactive)	0.00577 (inactive)	4.52% (inactive)	5.5% (inactive)
CC12CCC(C(=O)N3CCCCC3)(CC1=O)C2(C)C (stereo not drawn)	483	2% (inactive)	-4.8% (inactive)	99.5%	-305% (inactive)	126%	-0.299 (inactive)	8.8e-06 (inactive)	0.00667 (inactive)	10.9% (inactive)	28.7% (inactive)
Cc1ccc(CN2C(=O)CCC2C(=O)NCCCN2CCC(C)CC2)cc1 (stereo not drawn)	379	-7.4% (inactive)	19.6% (inactive)	85.5%	6.2% (inactive)	77.7%	-0.584 (inactive)	-3.4e-05 (inactive)	0.00384 (inactive)	14.7% (inactive)	9.9% (inactive)
COC(=O)Cn1c(=O)c2c(nc(Br)n2CC(=O)OC)n(C)c1=O	640	6.7% (inactive)	-0.4% (inactive)	103%	24.8% (inactive)	101%	-0.406 (inactive)	-1.4e-05 (inactive)	0.00483 (inactive)	9.82% (inactive)	7.4% (inactive)
O=C(NC1CCCC1)C(c1cccs1)N(Cc1ccco1)C(=O)Cn1nnc(-c2cccs2)n1 (stereo not drawn)	482	-3.3% (inactive)	-7.1% (inactive)	102%	3.8% (inactive)	101%	-0.487 (inactive)	-3.1e-05 (inactive)	0.00489 (inactive)	20.2% (inactive)	23.1% (inactive)
Cc1ccc(-n2ncc3c(=O)n(CC(=O)N4CCCc5ccccc54)cnc32)cc1C	227	-2.8% (inactive)	10.4% (inactive)	93.3%	9.3% (inactive)	87.8%	-0.346 (inactive)	-6.2e-05 (inactive)	0.00504 (inactive)	-13.9% (inactive)	-13.7% (inactive)
COc1ccc(-c2nc(C#N)c(NCCCN(C)C)o2)cc1OC	713	-9.1% (inactive)	-8.5% (inactive)	99.3%	-8.3% (inactive)	98.4%	-0.222 (active)	-1.8e-06 (inactive)	0.00305 (inactive)	1.52% (inactive)	33.3% (inactive)
O=C(NCC(=O)N(Cc1cccs1)C(C(=O)NC1CCCC1)c1ccncc1)c1ccco1 (stereo not drawn)	478	-2.9% (inactive)	-19.3% (inactive)	107%	-26.6% (inactive)	114%	-0.25 (inactive)	-2e-05 (inactive)	0.00557 (inactive)	13.3% (inactive)	16.2% (inactive)
O=C(Cn1ncc2c1-c1ccccc1OC2)N1CCN(c2ccccn2)CC1	631	-1.1% (inactive)	-24.9% (inactive)	131%	-55.8% (inactive)	111%	-0.587 (inactive)	-5.3e-05 (inactive)	0.00617 (inactive)	3.72% (inactive)	26.9% (inactive)
COCC(=O)Nc1cc(OC)ccc1OC	230	-7% (inactive)	8.8% (inactive)	87.6%	-28.5% (inactive)	84.6%	-0.501 (inactive)	3.1e-05 (inactive)	0.0057 (inactive)	12.1% (inactive)	31% (inactive)
O=C(NC1CCCC1)C1CC1c1ccccc1 (stereo not drawn)	516	-4.3% (inactive)	-5.1% (inactive)	99.7%	26.9% (inactive)	78.4%	-0.617 (inactive)	-1.4e-05 (inactive)	0.00431 (inactive)	8.1% (inactive)	8.52% (inactive)
O=C(Nc1ccc2c(c1)OCO2)OCc1ccccc1	449	1.6% (inactive)	-6% (inactive)	101%	8.4% (inactive)	101%	-0.439 (inactive)	-5.5e-05 (inactive)	0.0049 (inactive)	-47.7% (inactive)	-107% (inactive)
Cc1cnn(Cc2ccccc2)c1N	638	2.3% (inactive)	-4.6% (inactive)	105%	25.6% (inactive)	100%	-0.6 (inactive)	-3.5e-05 (inactive)	0.00669 (inactive)	14.7% (inactive)	21.3% (inactive)
CCCCCn1c(CCNC(=O)CCC)nc2ccccc21	635	3.4% (inactive)	-4.9% (inactive)	55%	-30.5% (inactive)	104%	-0.552 (inactive)	-4.5e-05 (inactive)	0.00652 (inactive)	10.2% (inactive)	40.2% (inactive)
Cc1ccc2nc(NC(=O)C3CCCN(S(=O)(=O)c4cccc5nonc45)C3)sc2c1 (stereo not drawn)	266	-13.5% (inactive)	9.4% (inactive)	91%	-3.1% (inactive)	70.9%	-0.304 (inactive)	2.8e-06 (inactive)	0.00386 (inactive)	14.7% (inactive)	-5.96% (inactive)
COc1ccc(C2c3c(oc4ccccc4c3=O)C(=O)N2Cc2ccncc2)cc1OC (stereo not drawn)	665	-2.6% (inactive)	-6.6% (inactive)	108%	-9.9% (inactive)	115%	-0.315 (inactive)	-4.9e-05 (inactive)	0.00493 (inactive)	14.3% (inactive)	18.9% (inactive)
CCN(CC)CCCNC(=O)c1cn(C)c2ccc(S(=O)(=O)N(C)C)cc2c1=O	559	-2.8% (inactive)	-53.9% (inactive)	73.6%	69.2% (active)	98.9%	-0.587 (inactive)	-3.7e-05 (inactive)	0.00615 (inactive)	7.25% (inactive)	33.2% (inactive)
Cc1ccc(-n2nc(C)c3cc(C(=O)O)sc32)cc1	369	6.3% (inactive)	11.1% (inactive)	90.3%	-140% (inactive)	97.4%	-0.191 (inactive)	-5e-05 (inactive)	0.00582 (inactive)	12.6% (inactive)	33.9% (inactive)
CC(=O)NC(CCS(C)(=O)=O)C(=O)Nc1cccc(C)c1C (stereo not drawn)	576	4.3% (inactive)	0.4% (inactive)	110%	-6.3% (inactive)	117%	-0.542 (inactive)	-7e-05 (inactive)	0.00627 (inactive)	17.7% (inactive)	38.7% (inactive)
COc1ccc(C(N)=O)cc1N	413	2.5% (inactive)	-8.6% (inactive)	98.3%	-40.2% (inactive)	118%	-0.45 (inactive)	2.7e-05 (inactive)	0.00578 (inactive)	-5.97% (inactive)	8.78% (inactive)
CCOC(=O)c1sc(NC(=O)CSc2nnc3c4ccccc4n(CC)c3n2)nc1C	478	1.6% (inactive)	6.7% (inactive)	106%	-6.3% (inactive)	110%	-0.333 (inactive)	-1.9e-05 (inactive)	0.00568 (inactive)	-6.56% (inactive)	7.93% (inactive)
COc1ccc(OCCOC(=O)c2cccs2)cc1	367	14.9% (inactive)	-30.1% (inactive)	100%	-11.5% (inactive)	112%	-0.604 (inactive)	7.3e-06 (inactive)	0.00778 (inactive)	-2.79% (inactive)	4.6% (inactive)
COc1ccc(NC(=O)C(C)Oc2ccc(/C(C)=N\O)cc2)cc1 (stereo not drawn)	581	2.7% (inactive)	13.8% (inactive)	114%	24.1% (inactive)	105%	-0.307 (inactive)	3.7e-05 (inactive)	0.00609 (inactive)	14.5% (inactive)	19.2% (inactive)
CCOC(=O)Cn1c(CN2CCN(c3cccc(Cl)c3)CC2)nc2c1c(=O)[nH]c(=O)n2C	669	0% (inactive)	-3.2% (inactive)	111%	6.7% (inactive)	120%	-0.583 (inactive)	-1.7e-05 (inactive)	0.00641 (inactive)	16.4% (inactive)	32.5% (inactive)
CCOc1ccc2nc(NC(=O)C3CCCN(S(=O)(=O)c4c(C)noc4C)C3)sc2c1 (stereo not drawn)	674	-4% (inactive)	-0.7% (inactive)	108%	-7.3% (inactive)	114%	-0.592 (inactive)	-1.1e-05 (inactive)	0.00699 (inactive)	-4.49% (inactive)	-47.9% (inactive)

— PubChem BioAssay
